# Experimental data: PubChem BioAssay (EPA / NIEHS)
# “And” between values parts separate entries of the source, which are not always exact repeats. Equal entries are not always repeated. Inconclusive results are not listed. The source made the active and inactive calls. How the source made its calls, unless noted: active means hit-call score of the fitted dose curve at least 0.9, where 1 is the maximum; inactive means score below 0.9.
# How the values were obtained:
# [1] = CCTE_Harrill_HTTr_Viability_MCF7: CCTE's 6-hour Cell Viability Assessment for the High-Throughput Transcriptomics (HTTr) Platform, in MCF-7 cells cultured in DMEM + 10% fetal bovine serum, Harrill Lab (AID 2284010)
# How it was run: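 Cells were dosed with chemicals in an eight-point dilution series, imaged 6 hours later for propidium iodide uptake, and the endpoint was analyzed by bidirectional fitting against DMSO as negative control.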
# [2] = CCTE_Harrill_HTTr_Apoptosis_MCF7: CCTE's 6-hour Apoptosis Assessment for the High-Throughput Transcriptomics (HTTr) Platform, in MCF-7 cells cultured in DMEM + 10% fetal bovine serum, Harrill Lab (AID 2284011)
# How it was run: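 MCF-7 cells in DMEM + 10% fetal bovine serum were exposed to chemicals for 6 hours over an eight-point dilution series. Caspase-3/7 activation was imaged by high content imaging with CellEvent Caspase 3/7 Green; bidirectional fitting used DMSO as baseline.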
# [3] = CCTE_Harrill_HTTr_CellCount_MCF7: CCTE's Cell Proliferation Assessment for the High-Throughput Transcriptomics (HTTr) Platform, Harrill Lab (AID 2284012; active means hit-call score of the fitted dose curve at least 0.9, where 1 is the maximum;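 further: count of Hoechst-stained nuclei per well by high-content imaging in MCF-7 cells; cells exposed to compound for six hours; intended direction is loss of nuclei count meaning fewer cells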)
# How it was run: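 Chemicals in eight-point dilution series are added to MCF-7 cells for six hours, nuclei are stained with Hoechst and imaged, and per-well nuclei counts are fitted in both directions relative to DMSO controls.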
# [4] = tested on: DIO2 (gene 1734); experiment: CCTE_GLTED_hDIO2: CCTE's human Deiodinase 2 (DIO2) Inhibition Assay, Great Lakes Toxicology and Ecology Division (GLTED) Lab (AID 2284050; active means hit-call score of the fitted dose curve at least 0.9, where 1 is the maximum)
# How it was run: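 hDIO2 enzyme + test chem, 3 h → free iodide from substrate; step 2: Sandell-Kolthoff (Ce IV reduction by As, iodide-catalysed), spectrophotometric read. Triplicate plates; DMSO = baseline.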
# [5] = tested on: DIO3 (gene 1735); experiment: CCTE_GLTED_hDIO3: CCTE's human Deiodinase 3 (DIO3) Inhibition Assay, Great Lakes Toxicology and Ecology Division (GLTED) Lab (AID 2284055; active means hit-call score of the fitted dose curve at least 0.9, where 1 is the maximum;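 further: potency is for inhibition seen as loss of released iodide signal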)
# How it was run: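 Absorbance from the Sandell-Kolthoff reaction reports iodide released by human DIO3 during a 3-hour incubation with chemical. Inhibition scored as signal loss against DMSO controls.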
# [6] = CCTE_Mundy_HCI_hN2_NOG_NeuriteCount: CCTE's Neurite Outgrowth Assay in human hN2 cells for Neurite Count, Mundy Lab (AID 2284219; active means hit-call score of the fitted dose curve at least 0.9, where 1 is the maximum)
# How it was run: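 In this morphology assay, hNP1-derived neurons received test chemical 2 h post-plating and were fixed two days later in warm paraformaldehyde/sucrose containing Hoechst 33342. Neurites, labelled by rabbit anti-βIII-tubulin (1:800) and Alexa Fluor-488 (1:500), were counted automatically.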
# [7] = CCTE_Mundy_HCI_hN2_NOG_NeuronCount: CCTE's Neurite Outgrowth Assay in human hN2 cells for Neuron Count, Mundy Lab (AID 2284221; active means hit-call score of the fitted dose curve at least 0.9, where 1 is the maximum)
# How it was run: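 Read-out is the number of betaIII-tubulin-positive neurons imaged by automated high-content analysis, with DMSO as negative control.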
# [8] = CCTE_Mundy_HCI_hN2_NOG_NeuriteLength: CCTE's Neurite Outgrowth Assay in human hN2 cells for Neurite Length, Mundy Lab (AID 2284220; active means hit-call score of the fitted dose curve at least 0.9, where 1 is the maximum)
# How it was run: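 Using βIII-tubulin immunofluorescence and Hoechst nuclear counterstain, this component quantifies neurite length in hNP1-derived neurons.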
# [9] = tested on: IYD (gene 389434); experiment: CCTE_GLTED_hIYD: CCTE's human Iodotyrosine Deiodinase (xIYD) Inhibition Assay, Great Lakes Toxicology and Ecology Division (GLTED) Lab (AID 2284317; active means hit-call score of the fitted dose curve at least 0.9, where 1 is the maximum;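 further: cell-free human IYD enzyme made in baculovirus insect cells; iodide freed from monoiodotyrosine measured by cerium arsenite color change at 420 nm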)
# How it was run: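 Absorbance change at 420 nm from the iodide-catalysed cerium-arsenic reaction reports free iodide released by human IYD from monoiodotyrosine. Enzyme, substrate and chemical are incubated 3 h; loss of signal is fitted relative to DMSO baseline.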
# [10] = CCTE_Deisenroth_H295R-HTRF_384WELL_ESTRADIOL: CCTE's H295R-HTRF Assay Evaluation of Estradiol Concentration, Deisenroth Lab (AID 2284361); conditions: actives raise or lower the signal
# How it was run: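 H295R cells exposed 48 h to chemicals at 0.001 - 100 uM final (nine points, triplicate); estradiol in conditioned medium measured by HTRF immunoassay, fitted bidirectionally versus DMSO. Viability by CellTiter-Glo on same plates.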
# [11] = CCTE_Deisenroth_H295R-HTRF_384WELL_TESTOSTERONE: CCTE's H295R-HTRF Assay Evaluation of Testosterone Concentration, Deisenroth Lab (AID 2284373); conditions: actives raise or lower the signal
# How it was run: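 Secreted testosterone was quantified by HTRF immunoassay of medium from human adrenocortical H295R cells after 48 h chemical exposure at 0.001–100 uM final. Gain or loss was fitted against DMSO. ATP-based viability was read on matched wells, five experimental replicates.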
# [12] = CCTE_Deisenroth_H295R-HTRF_384WELL_CTOX: Cytotoxicity Assessment in CCTE's H295R-HTRF Assay, Deisenroth Lab (AID 2284380; active means hit-call score of the fitted dose curve at least 0.9, where 1 is the maximum)
# How it was run: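 H295R adrenocortical carcinoma cells plated 24 h, then exposed 48 h to nine-point series 0.001–100 uM final, triplicate, n=5. ATP measured by CellTiter-Glo 2.0 luminescence on same plates after medium collection; loss versus DMSO.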
# [13] = CCTE_Padilla_ZF_Score.Craniofacial: CCTE's 144 Hour Post-fertilization zebrafish Assay Score for Craniofacial Malformation, Padilla Lab (AID 2284405)
# How it was run: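 Wild-type zebrafish embryos (with chorions), one per well in 10% Hanks', were dosed at 6–8 hpf in sealed plates and kept at 26C. They were rinsed at 5 dpf. At 6 dpf two blinded assessors scored craniofacial malformations by brightfield stereomicroscopy.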
# [14] = CCTE_Padilla_ZF_Score.Edema: CCTE's 144 Hour Post-fertilization zebrafish Assay Score for Edema Malformation, Padilla Lab (AID 2284406)
# How it was run: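 Wild-type zebrafish embryos, one per well in Hanks' solution, dosed at 6-8 hpf, sealed and reared at 26C on a 14:10 h cycle; rinsed on 5 dpf. At 6 dpf, blinded assessors scored edema by stereomicroscopy.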
# [15] = CCTE_Padilla_ZF_Score.Spine: CCTE's 144 Hour Post-fertilization zebrafish Assay Score for Spine Malformation, Padilla Lab (AID 2284407)
# How it was run: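 Wild-type zebrafish embryos, one per well in Hanks' solution, dosed at 6–8 hpf in sealed plates at 26C, 14:10 h light:dark; rinsed at 5 dpf. Two blinded assessors scored spinal defects by stereomicroscopy at 6 dpf; fitted versus DMSO.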
# [16] = CCTE_Padilla_ZF_Score.Swim_bladder: CCTE's 144 Hour Post-fertilization zebrafish Assay Score for Swim Bladder Malformation, Padilla Lab (AID 2284408)
# How it was run: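 Wild-type zebrafish embryos, one per well in 10% Hanks', dosed at 6–8 hpf, sealed, reared at 26C and rinsed at 5 dpf. Blinded assessors scored uninflated swim bladder by stereomicroscopy at 6 dpf, relative to DMSO.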
# [17] = CCTE_Padilla_ZF_Score.Position: CCTE's 144 Hour Post-fertilization zebrafish Assay Score for Position, Padilla Lab (AID 2284409)
# How it was run: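 Wild-type zebrafish embryos (with chorions) exposed singly from 6–8 hpf in sealed wells of Hanks' solution at 26C, rinsed at 5 dpf. At 6 dpf, blinded assessors scored abnormal water-column position by brightfield stereomicroscopy, relative to DMSO.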
# [18] = CCTE_Padilla_ZF_Score.Living: CCTE's 144 Hour Post-fertilization zebrafish Assay Score for Viability, Padilla Lab (AID 2284410);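 further: larval death at 6 dpf judged by absent heartbeat or coagulation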
# How it was run: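 Wild-type zebrafish embryos were exposed singly from 6–8 hpf in sealed wells of Hanks' solution at 26C, then rinsed at 5 dpf. At 6 dpf, blinded assessors scored mortality (no heartbeat or coagulation) by stereomicroscopy, fitted against DMSO.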
# [19] = CCTE_Padilla_ZF_Score.General: CCTE's 144 Hour Post-fertilization zebrafish Assay Score for General Malformation, Padilla Lab (AID 2284411)
# How it was run: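 Wild-type zebrafish embryos were plated singly at 6-8 hpf in 10% Hanks' and exposed in sealed wells at 26C until rinsed on 5 dpf. At 6 dpf two blinded assessors scored mortality, hatching and malformations by stereomicroscopy; gain-of-signal versus DMSO.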
# [20] = CCTE_Padilla_ZF_Score.Tail: CCTE's 144 Hour Post-fertilization zebrafish Assay Score for Tail Malformation, Padilla Lab (AID 2284414)
# How it was run: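 Wild-type zebrafish embryos, one per well in 200 uL 10% Hanks', dosed at 6-8 hpf, sealed, and kept at 26 C on a 14:10 h light cycle. Chemical was rinsed out at 5 dpf. Blinded brightfield scoring of tail defects followed at 6 dpf.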
# [21] = CCTE_Padilla_ZF_Score.Blood_pooling: CCTE's 144 Hour Post-fertilization zebrafish Assay Score for Blood Pooling, Padilla Lab (AID 2284415)
# How it was run: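 Wild-type outbred zebrafish embryos, one per well in 10% Hanks', exposed from 6–8 hpf in sealed plates at 26C on 14:10 h light:dark, rinsed at 5 dpf. Blinded stereomicroscope scoring of blood pooling at 6 dpf; gain-of-signal versus DMSO.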
# [22] = CCTE_Padilla_ZF_Score.Any: CCTE's 144 Hour Post-fertilization zebrafish Assay Score for Any Mortality or Malformation, Padilla Lab (AID 2284416)
# How it was run: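 Wild-type zebrafish embryos with chorions, one per well in 10% Hanks' from 6–8 hpf, dosed in sealed plates at 26 C, 14:10 h light:dark; rinsed at 5 dpf; blinded scoring at 6 dpf for death or malformation, versus DMSO.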
smiles,measurement,setting,value
CC(=O)C(O)O,outcome,[1],inactive
same,outcome,[2],inactive
same,outcome,[3],inactive
CO[Si](OC)OC,outcome,[1],inactive
same,outcome,[2],inactive
same,outcome,[3],inactive
Cc1ccc2[nH]c3cc4c(=O)c5cc(C)ccc5[nH]c4cc3c(=O)c2c1,outcome,[1],inactive
same,outcome,[2],inactive
same,outcome,[3],inactive
CC(CNC(=S)[S-])NC(=S)[S-].[Zn+2] (stereo not given),outcome,[1],inactive
same,outcome,[2],inactive
C/C(=C\c1ccc(C(=O)O)cc1)c1ccc2c(c1)C(C)(C)CCC2(C)C,outcome,[1],inactive
same,outcome,[2],inactive
same,outcome,[3],inactive
COc1cc(O)c(CC=C(C)C)c(O)c1C(=O)/C=C/c1ccc(O)cc1,AC50,[4],215 nM (active) and 797 nM (active)
same,AC50,[5],150 nM (active) and 222 nM (active)
F,outcome,[6],inactive
same,outcome,[7],inactive
[Li+],outcome,[6],inactive
same,AC50,[8],0.3 µM (active)
same,AC50,[7],0.304 µM (active)
N[C@@H](Cc1ccc(O)c([N+](=O)[O-])c1)C(=O)O,AC50,[9],0.0253 µM (active)
Clc1ccc(COC(Cn2ccnc2)c2ccc(Cl)cc2Cl)cc1 (stereo not given),AC50,[10],0.703 µM (active)
same,AC50,[11],0.327 µM (active)
same,outcome,[12],inactive
O=C(CC(=O)C(F)(F)F)C(F)(F)F,outcome,[13],inactive
same,outcome,[14],inactive
same,outcome,[15],inactive
same,outcome,[16],inactive
same,outcome,[17],inactive
same,outcome,[18],inactive
same,outcome,[19],inactive
same,outcome,[20],inactive
same,outcome,[21],inactive
same,outcome,[22],inactive
